# Pf growth 96h = Primary qHTS for delayed death inhibitors of the malarial parasite plastid, 96 hour incubation; actives 6.9% (n = 320,000); Potency, µM (series often up to 28.7 µM), inactives show top-dose activity change, negative = inhibition, hits mostly inhibitors; P. falciparum luciferase reporter growth, 96 h; AID 504834, 2011; further: potency means the concentration at half of the fitted maximal effect; on the % scale 0 is the no-effect control and ±100 the full control effect
#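 Erythrocytes infected with luciferase-expressing P. falciparum were dispensed at 2% hematocrit and 0.05% parasitemia (final), then incubated with compounds 96 hours at 37 C in 5% CO2. Luminescence after detection reagent addition reported growth.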
# CHX counter = Cycloheximide Counterscreen for Small Molecule Inhibitors of Shiga Toxin; cell reporter, cycloheximide protein synthesis inhibition counterscreen; max response, %; actives 12% (n = 300,000); AID 2314, 2010; in the data active means max response mostly above about 13%, no sharp cut-off; inactive means mostly below about 14%; further: read at 38.3 µM for the half of the compounds with a filed dose; 0% is about no effect
# LmPK inhibitor = qHTS Assay for Inhibitors of Leishmania Mexicana Pyruvate Kinase (LmPK); Q27686; purified LmPK, Kinase-Glo ATP luminescence, 1 h; Potency, µM (doses to about 57.5 µM), for the others: at the highest dose activity change, negative = inhibition, usual class: inhibitors; actives 0.37% (n = 290,000); AID 1721, 2009; further: potency means the concentration at half of the fitted maximal effect; on the % scale 0 is the no-effect control and ±100 the full control effect
# Target sequence (Q27686 whole entry, looked up): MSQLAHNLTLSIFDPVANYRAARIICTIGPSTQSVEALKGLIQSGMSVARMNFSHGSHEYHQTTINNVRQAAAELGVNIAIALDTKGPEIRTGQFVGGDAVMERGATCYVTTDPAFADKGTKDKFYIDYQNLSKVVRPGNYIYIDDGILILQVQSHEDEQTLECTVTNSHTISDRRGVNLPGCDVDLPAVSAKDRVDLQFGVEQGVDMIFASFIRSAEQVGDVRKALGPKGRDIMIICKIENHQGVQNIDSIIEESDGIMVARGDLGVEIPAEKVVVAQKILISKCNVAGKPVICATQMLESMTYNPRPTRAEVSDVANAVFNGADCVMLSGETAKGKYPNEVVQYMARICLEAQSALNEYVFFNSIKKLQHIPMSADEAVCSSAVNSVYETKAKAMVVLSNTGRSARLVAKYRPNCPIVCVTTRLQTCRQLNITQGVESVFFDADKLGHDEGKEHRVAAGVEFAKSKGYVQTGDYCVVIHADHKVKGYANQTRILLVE
#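 0.1 nM LmPK, 0.5 mM PEP, 0.1 mM ADP; 50 mM imidazole pH 7.2, 7 mM MgCl2, 50 mM KCl; 1 h RT. Kinase-Glo luminescence readout, normalized to no-enzyme (full inhibition) and uninhibited wells.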
# Shiga toxin inh = A qHTS for Small Molecule Inhibitors of Shiga Toxin. Vero cells, Shiga toxin protein synthesis inhibition reporter. inhibition, % at 38.7 µM. actives 9.2% (n = 290,000); in the data active means inhibition mostly above about 28%, no sharp cut-off; inactive means mostly below about 43%; further: 0% is about no effect
# Pf growth 48h = Primary qHTS for delayed death inhibitors of the malarial parasite plastid, 48 hour incubation; P. falciparum luciferase growth in erythrocytes, 48 h; Potency, µM (titrated, usually from 28.7 µM), for the others: at the highest dose activity change, negative = inhibition, usual class: inhibitors; actives 5.9% (n = 310,000); AID 504832, 2011; further: potency means the concentration at half of the fitted maximal effect; on the % scale 0 is the no-effect control and ±100 the full control effect
#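 Luciferase-expressing parasites in RBCs, 2% Hct / 0.1% parasitemia final; RPMI 1640 + 0.5% Albumax; 37 C, 5% CO2, one generation; luminescence read-out, lower signal = inhibition.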
# * = called active by the depositor; ? = inconclusive; . = not tested or not shown. Only some compounds are listed: those with a hit (about 22% of all), similar ones and a draw of the others. Unless noted, the call rests on the fitted dose curve; in most records, active means well fitted inhibition curve with a large enough effect; inconclusive means small, poorly fitted or top-dose-only effect, or another doubt; inactive means no such curve, though single readings can be large or run the other way.
SMILES,Pf growth 96h,CHX counter,LmPK inhibitor,Shiga toxin inh,Pf growth 48h
COC(=O)c1ccc(NC(=O)c2sc3nc(-c4ccccc4)cn3c2C)cc1,20.5%,-2.0,1.6%,18.3,?
Cc1noc(C(F)(F)F)c1C(=O)NNC(=O)c1cccc(C(F)(F)F)c1,2.4%,-0.5,-2.0%,19.5,-8.0%
COC(=O)C1CCN(C(=O)/C=C/c2ccc(OC)cc2)CC1,.,49.2*,-0.6%,93.1,165.6%
O=C(Nc1ccc([N+](=O)[O-])cc1)C1CC1(c1ccccc1)c1ccccc1 (stereo not given),?,-3.7,5.9%,-13.7,11.7µM*
CN(C)C(CNC(=O)C1CCN(C(=O)/C=C/c2ccccc2)CC1)c1ccccc1 (stereo not given),-29.7%,38.3*,-8.6%,59.0*,-23.4%
COC(=O)C(NC(=O)c1ccc(F)cc1)(Nc1ncc(S(=O)(=O)c2ccc([N+](=O)[O-])cc2)s1)C(F)(F)F (stereo not given),13.1µM*,1.0,3.0%,-14.9,?
COCCCNC(=O)c1ccc(Cn2c(=O)c3ccccc3n(Cc3ccccc3C)c2=O)cc1,5.6%,-1.8,5.1%,-4.6,.
CC1CCCCN1CC(=O)Nc1ccc2c(c1)OCO2 (stereo not given),18.9%,.,.,.,3.8%
CCCCc1nnc(NC(=O)c2ccc(N3CCCC3=O)cc2)s1,51.3%,.,.,.,-15.4%
O=C(Nc1ccc(-c2n[nH]c(=S)o2)cc1)c1ccccc1,10.9%,5.3,-9.5%,46.5,37.6%
CS(=O)(=O)c1ccccc1-c1nc(-c2cccc(Cl)c2)no1,33.7%,9.4,1.5%,17.4,?
COc1ccc(OC)c(C(c2nnnn2Cc2ccccc2)N2CCC(C(N)=O)CC2)c1 (stereo not given),0.0%,2.9,7.4%,-2.3,?
COc1cccc(NC(=S)NC(=O)Cc2ccc(Cl)cc2)c1,22.3%,-0.4,0.1%,16.8,24.6%
CC1=CCC2C(=O)N(c3nc(C)cc(C)n3)C(=O)C2C1 (stereo not given),43.0%,6.2,5.2%,12.3,-3.1%
CCN(CC)CCC(c1cc(OC)c(OC)c(OC)c1)c1c(OC)cc(OC)c2c1OC(=O)CC2c1ccc(N(C)C)cc1 (stereo not given),.,-1.3,.,-12.4,.
CCc1c(C)c2cc(Cl)c(O)c(CN3CCCC3)c2oc1=O,12.4%,-3.0,0.8%,-6.1,19.2%
O=C(Nc1ccc(S(=O)(=O)NC2=NCCCCC2)cc1)C1COc2ccccc2O1 (stereo not given),?,-2.3,3.0%,-3.4,?
O=C(Nc1ccccc1)C1=C[C@@H](c2ccccc2)C[C@@H](OCc2ccc(CO)cc2)O1,4.2%,56.9*,0.8%,81.0*,32.3%
O=C(O/N=C1\CCS(=O)(=O)c2sccc21)c1c(F)cccc1F,63.1%,14.4*,-1.2%,7.0,37.1%
CCOC(=O)C1=C(N)N(c2ccccc2)C2=C(C(=O)CCC2)C1c1cccnc1 (stereo not given),5.22µM*,-4.2,-2.4%,-10.7,-20.2%
O=C(NCC1CCN(c2ccc(S(=O)(=O)N3CCOCC3)cc2)CC1)c1cccc(Cl)c1,11.7µM*,-2.6,2.1%,-11.6,.
O=[N+]([O-])c1ccc(CSc2nnc(SCc3ccc(Cl)cc3)s2)cc1,?,1.4,8.6%,-7.9,17.2%
COc1ccc(C2C(C(N)=O)=C(C)Nc3ncnn32)cc1 (stereo not given),-2.9%,22.2*,-2.6%,37.8,24.3%
CCCCC(=O)NS(=O)(=O)c1ccc(N=NN(CC)CC)cc1,-12.4%,0.2,4.6%,-11.5,-2.0%
O=C(NCCCN1CCCC1=O)c1cccc(C(F)(F)F)c1,8.28µM*,-1.4,-2.5%,-0.9,3.2%
SMILES,Pf growth 96h,CHX counter,LmPK inhibitor,Shiga toxin inh,Pf growth 48h
COc1cccc(-c2cc(C(=O)Nc3ccn(Cc4ccc(C)cc4)n3)no2)c1,27.3%,17.7,-4.6%,42.8,?
CCOc1cc(NC(=S)NCc2ccccc2)c(OCC)cc1NC(=O)C(C)C,?,-0.7,-1.0%,-4.5,-27.6%
O=C(NCCCN1CCCC1=O)c1cc2c(s1)CCCCC2,60.2%,48.7*,-0.7%,73.2*,52.8%
CC(=O)Nc1cccc(NC(=O)c2ccc(COc3ccccc3)cc2)c1,92.1%,58.9*,-2.4%,109.1*,58.9%
COc1ccc2cc(/C=C/C(=O)N3CCN(CC(=O)N4CCCCCC4)CC3)ccc2c1,?,36.9*,-6.2%,44.1*,6.57µM*
CCCN(C(=O)CSCC(=O)Nc1cccc(C)c1)c1c(N)n(Cc2ccccc2)c(=O)[nH]c1=O,-16.2%,1.1,-11.7%,-19.4,-15.7%
CCOC(=O)c1cc2c(ccc3ccccc32)oc1=O,-9.8%,2.0,3.0%,5.4,16.4%
O=C(CSc1ccccc1)Nc1ccncc1,0.8%,12.1*,-3.5%,28.0,20.3%
OC(CNC1CCCc2ccccc21)COc1c(Cl)cccc1Cl (stereo not given),3.29µM*,-5.2,-5.0%,14.7,1.85µM*
